Only some compounds are listed: those with a hit (about 1.1% of all), similar ones and a draw of the others.
TRPV1 PAM = HTS Assay for Compounds that Act as Potentiators of the Vanilloid Receptor 1. Transient receptor potential cation channel subfamily V member 1 (Homo sapiens), Q8NER1. TRPV1-expressing cells, Fluo-8 calcium influx, capsaicin EC20 potentiation. potentiation, % at 8.33 µM. 320,000 tested, 0.02% active. AID 540277, 2011; in the data active = potentiation above about 80%; inconclusive = between about 30% and that limit; also: 0% is about no effect
Target sequence (Q8NER1 whole entry, looked up): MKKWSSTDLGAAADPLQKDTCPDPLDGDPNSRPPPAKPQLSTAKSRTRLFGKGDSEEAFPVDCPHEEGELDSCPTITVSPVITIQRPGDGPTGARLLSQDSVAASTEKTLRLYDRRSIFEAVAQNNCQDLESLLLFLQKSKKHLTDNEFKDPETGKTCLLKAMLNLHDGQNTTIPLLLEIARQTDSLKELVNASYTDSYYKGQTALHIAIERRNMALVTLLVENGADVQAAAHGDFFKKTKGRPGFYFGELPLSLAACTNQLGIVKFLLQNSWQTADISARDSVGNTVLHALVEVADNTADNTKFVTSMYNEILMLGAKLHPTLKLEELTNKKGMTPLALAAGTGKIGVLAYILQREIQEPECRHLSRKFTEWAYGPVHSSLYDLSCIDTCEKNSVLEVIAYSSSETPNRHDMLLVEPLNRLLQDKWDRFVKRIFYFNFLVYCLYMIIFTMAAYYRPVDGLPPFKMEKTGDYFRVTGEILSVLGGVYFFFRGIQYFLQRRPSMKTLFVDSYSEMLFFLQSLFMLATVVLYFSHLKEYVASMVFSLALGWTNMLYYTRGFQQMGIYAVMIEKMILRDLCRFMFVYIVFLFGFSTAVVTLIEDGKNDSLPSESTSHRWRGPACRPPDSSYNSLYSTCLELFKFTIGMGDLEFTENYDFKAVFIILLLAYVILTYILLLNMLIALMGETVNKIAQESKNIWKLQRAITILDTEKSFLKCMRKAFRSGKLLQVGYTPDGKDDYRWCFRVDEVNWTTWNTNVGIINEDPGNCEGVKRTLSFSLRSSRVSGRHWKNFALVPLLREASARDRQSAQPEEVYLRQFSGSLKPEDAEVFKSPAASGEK
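Cells expressing TRPV1 were dye-loaded with Fluo-8 and read kinetically: 10 s baseline, 3 min after compound (agonist portion), then 2 min after EC20 capsaicin (allosteric enhancer portion). Calcium-bound dye fluorescence at 480/520 nm.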
RXFP1 ag = qHTS Assay for Agonists of the Relaxin Receptor RXFP1; AID 2676, 2010; HEK293T-RXFP1 cAMP TR-FRET, 30 min; response scale: percent of porcine relaxin response, buffer zero; Potency, µM (top dose mostly 57.5 µM), without a hit: at the top dose activation, usual class: activators; Relaxin receptor 1 (Homo sapiens), Q9HBX9; 370,000 tested, 0.3% active; active = well fitted activation curve with a large enough effect; inconclusive = small, poorly fitted or top-dose-only effect; also: potency is read from the fitted curve at half-maximal effect; % is scaled to controls: 0 for no effect and ±100 for the full control effect; nearly all actives have a fitted effect of over 60% in size
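Agonist response is measured as cAMP accumulation in an RXFP1-transfected HEK293T line under PDE4 inhibition. Values are scaled between buffer-only and 29 nM porcine relaxin, and EC50s come from standard Hill equation fits.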
gsp antag = qHTS for Antagonists of gsp, the Etiologic Mutation Responsible for Fibrous Dysplasia/McCune-Albright Syndrome: qHTS; gsp-mutant cells, cAMP HTRF, 30 min; Potency, µM (titrated, usually from 76.9 µM), inactives show at the top dose activity change, negative = inhibition, actives largely listed as inhibitors; 340,000 tested, 0.4% active; AID 624288, 2012; calls by dose curve; cell line not stated here;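 also: intracellular cAMP measured with PDE inhibitor Ro 20-1724 present during compound exposure; potency is read from the fitted curve at half-maximal effect; % is scaled to controls: 0 for no effect and ±100 for the full control effect; nearly all actives have a fitted effect of over 65% in size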
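HTRF cAMP measurement after 30 min RT detection following 30 min, 37C compound treatment alongside […] (added as 300 uM solution) in G418-selected cells seeded at 2000/well and grown 16–24 h.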
RXFP1 antag = qHTS Assay for Antagonists of the Relaxin Receptor RXFP1. activity change, negative = inhibition, % at 57.5 µM. AID 1259400, 2018. Relaxin receptor 1 (Homo sapiens), Q9HBX9. 350,000 tested, 0.59% active. HEK293-RXFP1, relaxin-stimulated cAMP HTRF, 30 min; active compounds read low;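 active = activity change of -60% or lower, but not beyond a set lower limit; inconclusive = change between -60% and -40%, or beyond the set limit; inactive = change above -40%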; also: % is scaled to controls: 0 for no effect and ±100 for the full control effect
gsp agonist = qHTS for Agonist of gsp, the Etiologic Mutation Responsible for Fibrous Dysplasia/McCune-Albright Syndrome: qHTS; 340,000 tested, 0.13% active; gsp mutant cells, cAMP HTRF, 30 min; Potency, µM (highest dose often 76.9 µM), inactives show top-dose activation (cAMP increase), actives largely listed as activators; active = well fitted activation curve with a large enough effect; inconclusive = small, poorly fitted or top-dose-only effect, or another doubt; inactive = no such curve, though single readings can be large or run the other way; cell line not stated here;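 also: phosphodiesterase inhibitor Ro 20-1724 added with compounds to block cAMP breakdown; potency is read from the fitted curve at half-maximal effect; nearly all actives have a fitted effect of over 60% in size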
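Cells stably selected in G418 were plated at 2000/well, grown 16-24 hr, then given compounds in DMSO with the PDE inhibitor […] (300 uM solution added) for 30 min at 37C; cAMP was read by HTRF.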
TRPV1 ag = HTS Assay for Compounds that Act as Agonists of the Vanilloid Receptor 1. Transient receptor potential cation channel subfamily V member 1 (Homo sapiens), Q8NER1. TRPV1-expressing cells, Fluo-8 calcium influx, agonist mode. activation, % at 8.33 µM. 320,000 tested, 0.19% active; in the data active = activation above about 80%; inconclusive = between about 30% and that limit; also: 0% is about no effect
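TRPV1-expressing cells were cultured overnight at 35.5C and loaded with Fluo-8 calcium dye for 40 to 90 min at room temperature. After a 10 s baseline, compound was added and calcium influx was read kinetically for 3 min (ex 480/em 520 nm).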
Starred values were filed as active, the others as inactive; [ ] = another dose, or the depositor's remark.

For CC(=O)Nc1ccc(NC(=O)C(C)OC(=O)CNC(=O)c2ccc(-c3ccccc3)cc2)cc1 (stereo not given) the results were TRPV1 PAM 3, RXFP1 ag -1%, gsp antag 1%, RXFP1 antag -14, gsp agonist 8% and TRPV1 ag -3.
`CCN(CC)c1ccc(/C=C(/C#N)c2nc3ccc(C)cc3[nH]2)c(OC(C)C)c1` gave TRPV1 PAM -7, RXFP1 ag -1%, gsp antag 4%, RXFP1 antag 3, gsp agonist -30% and TRPV1 ag 85*.
`Cc1ccc(N/N=C(/Sc2nnnn2-c2ccccc2)C(=O)c2ccccc2)cc1` gave TRPV1 PAM -12, RXFP1 ag 0%, gsp antag 25µM*, gsp agonist 1% and TRPV1 ag inconclusive.
`CC(=O)N(C)c1ccc(N=Cc2cc3c(cc2[N+](=O)[O-])OCO3)cc1` gave gsp antag -10%, RXFP1 antag 3 and gsp agonist 12%[15.4 µM].
Screening CC1CCN(CCOc2ccc(C(=O)c3ccccc3)cc2)CC1 returned TRPV1 PAM 81*, RXFP1 ag 0%, gsp antag 16%, RXFP1 antag -12, gsp agonist 21%[15.4 µM] and TRPV1 ag 1.
For COc1ccc(OC)c(NC(=O)CN2CCC(C(=O)c3ccc(C)cc3)CC2)c1 the results were TRPV1 PAM 0, RXFP1 ag 0%, gsp antag 28µM*, RXFP1 antag -21, gsp agonist 15% and TRPV1 ag 4.
Screening CCCCCc1cc(=O)[nH]c(=S)[nH]1 returned TRPV1 PAM 21, RXFP1 ag 6%, gsp antag -3%, RXFP1 antag 7, gsp agonist 19% and TRPV1 ag -3.
Cc1ccc(Cl)c2c1=NC(=O)C=2c1[nH]c(=S)[nH]c1O was read as TRPV1 PAM -1, RXFP1 ag 0%, gsp antag 17%, RXFP1 antag -109*, gsp agonist inconclusive and TRPV1 ag 1.
Screening O=[N+]([O-])c1c(Nc2ccccc2O)cc(Cl)c2nonc12 returned TRPV1 PAM -10, RXFP1 ag -2%, gsp antag -21%, RXFP1 antag -75*, gsp agonist -18% and TRPV1 ag 0.
Screening COc1cc(/C=C2\C(=N)N3N=C(C)SC3=NC2=O)cc(Cl)c1OCCOc1ccc(NC(C)=O)cc1 returned TRPV1 PAM -3, RXFP1 ag 2%, gsp antag inconclusive, RXFP1 antag 0, gsp agonist -38% and TRPV1 ag 0.
Cc1cc2c(cc1C)-c1c(ssc1=Nc1ccc(S(N)(=O)=O)cc1)C(C)(C)N2 was read as TRPV1 PAM 6, RXFP1 ag 4%, gsp antag inconclusive, RXFP1 antag -11, gsp agonist -45% and TRPV1 ag inconclusive.
COc1ccc(Cl)cc1NC(=O)C1(c2cccs2)CCOCC1 was read as TRPV1 PAM -17, RXFP1 ag -3%, gsp antag inconclusive, RXFP1 antag 1, gsp agonist 15% and TRPV1 ag 28.
For Cc1ccc(CCNC(=O)c2ccc(CS(=O)(=O)Cc3ccccc3F)o2)cc1 the results were TRPV1 PAM -10, RXFP1 ag 0%, gsp antag -23%, RXFP1 antag 9, gsp agonist 0% and TRPV1 ag inconclusive.
For Cc1ccc(CNC(=O)COC(=O)C2CCN(S(=O)(=O)c3cccs3)CC2)cc1 the results were TRPV1 PAM 5, RXFP1 ag 2%, gsp antag 35µM*, RXFP1 antag 17, gsp agonist inconclusive and TRPV1 ag -2.
For CCOc1ccc(/C(O)=C2/C(=O)C(=O)N(CCOCCO)C2c2cccnc2)cc1 (stereo not given) the results were TRPV1 PAM -3, RXFP1 ag inconclusive, gsp antag 18%, RXFP1 antag 42, gsp agonist 13µM* and TRPV1 ag -1.

Screening data: PubChem, National Center for Advancing Translational Sciences (NCATS)
